Screening data from PubChem BioAssay.
Most compounds without a hit are left out; they make up all but 6.8% or so of the library.
Pf Dd2 inh: blocks growth of Plasmodium falciparum Dd2 parasites. activity change, % at 10 µM. AID 1159554. 2.3% of 94,000 active. P. falciparum Dd2 growth, SYBR Green, 72 h; stronger effect = lower value; in the data active = activity change below about -80%; inconclusive = no clear call, values can overlap the other calls
T cruzi growth-1: inhibitors of T. cruzi proliferation | AID 624255 | inhibition, % at 8.34 µM | 5.9% of 77,000 active | T. cruzi beta-gal in NIH3T3, GalScreen luminescence, 90 h;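 active = mean inhibition above about 93%, with at least 55% of replicates each passing it, limit read from the data, passing the limit was not always enough; inconclusive = only one of those two conditions holds; inactive = neither condition holds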
C diff growth: C. difficile growth inhibition; growth activity, negative = inhibition, % at 16 µg/mL (by protocol); 0.25% of 86,000 active; AID 1259249; Clostridium difficile clinical isolate growth, OD600, 24 h; stronger effect = lower value;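 active = mean growth activity at or below -80% and every replicate also at or below -80%; inconclusive = mean at or below -80% but some replicate above -80%; inactive = mean growth activity above -80%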;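 also: 0% = DMSO wells and -100% = levofloxacin 16 µg/mL wells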
T cruzi growth-2: inhibitors of T. cruzi proliferation | T. cruzi beta-gal in NIH3T3, GalScreen luminescence, 90 h | 72% of 5,600 active | shares compounds with T cruzi growth-1 | inhibition, % at 8.35 µM;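 active = mean replicate inhibition above about 95% and at least 55% of replicates individually reaching it, limit read from the data; inconclusive = only one of the two criteria is met; inactive = neither criterion is met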
T cruzi growth-3: inhibitors of T. cruzi proliferation. shares compounds with T cruzi growth-1. T. cruzi beta-gal in NIH3T3, GalScreen luminescence, 90 h. inhibition, % at 2.09 µM. 21% of 5,600 active;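 active = mean inhibition above about 95%, with at least 55% of replicates also reaching it, limit read from the data; inconclusive = meets just one of the two conditions; inactive = meets neither condition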;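 also: plate controls were neutral control median for no effect and positive control median for full effect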
NIH3T3 tox: NIH/3T3 (mouse) viability loss; shares compounds with T cruzi growth-1; NIH/3T3 viability, CellTiter-Glo ATP luminescence, 90 h; cytotoxicity (signal decrease), % at 8.35 µM; 14% of 5,600 active;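 active = mean signal decrease across replicates above about 35% based on untreated-well scatter, with enough replicates individually passing, limit read from the data; inconclusive = no rule stated though some were filed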;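 also: 0% = median of neutral control wells and 100% = median of positive control wells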
3T3 cytotox 2: kills mouse NIH/3T3 fibroblasts. shares compounds with T cruzi growth-1. NIH/3T3 viability, CellTiter-Glo ATP luminescence, 90 h. inhibition, % at 24.9 µM. 56% of 5,600 active;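 active = mean loss of cell viability signal at or above a set limit, and enough replicates individually reaching it; inconclusive = meets only the mean limit or only the replicate share; inactive = meets neither condition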;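 also: 0% = median of neutral control wells and 100% = median of positive control wells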
* marks the source's active call; other numbers are inactive results; ? = inconclusive; . = no result shown.

SMILES	Pf Dd2 inh	T cruzi growth-1	C diff growth	T cruzi growth-2	T cruzi growth-3	NIH3T3 tox	3T3 cytotox 2
CO[C@H](C(=O)N(C)C[C@H]1OCc2ccccc2-c2ccccc2C(=O)N([C@@H](C)CO)C[C@@H]1C)c1ccccc1	-15	37	-2	.	.	.	.
COc1cccc(S(=O)(=O)N2CCC3(CC2)CN(C(=O)Nc2ccc(F)cc2)[C@@H](CO)c2[nH]c4cc(OC)ccc4c23)c1	-75	.	6	.	.	.	.
COc1ccc(S(=O)(=O)Nc2ccc3c(c2)OC[C@@H](C)N(Cc2cc(F)ccc2F)C[C@@H](C)[C@H](OC)CN(C)C3=O)cc1	-39	122*	.	110*	83	-14	-9
CC(C)NC(=O)N(C)C[C@@H]1OCCCC[C@@H](C)Oc2ccc(NS(=O)(=O)c3ccc(F)cc3)cc2C(=O)N([C@H](C)CO)C[C@@H]1C	.	-57	4	.	.	.	.
O=C(C[C@H]1C[C@@H]2c3cc(NC(=O)c4ccc5c(c4)OCO5)ccc3O[C@@H]2[C@@H](CO)O1)NC1CCCCC1	-36	10	.	.	.	.	.
C[C@@H]1CCCCO[C@@H](CN(C)C(=O)Nc2cccc3ccccc23)[C@H](C)CN([C@@H](C)CO)C(=O)c2cc(NS(=O)(=O)c3ccc(F)cc3)ccc2O1	-36	105*	-2	101*	66	7	3
COc1ccc2c3c([nH]c2c1)[C@H](CO)N(C(=O)c1ccncc1)CC31CCN(C(=O)NC(C)C)CC1	12	.	3	.	.	.	.
O=S(=O)(Cc1ccccc1)N1CCCCN2[C@H](CO)[C@@H](c3ccc(-c4ccc(F)cc4)cc3)[C@@H]2C1	0	109*	35	108*	52	23	102*
CCCN(C)C[C@H]1Oc2ncc(C#CC3CCCCC3)cc2C(=O)N([C@H](C)CO)C[C@H]1C	-71	53	5	.	.	.	.
COc1ccc(C#Cc2ccc([C@H]3[C@@H](CO)N4C(=O)CN(C(=O)c5ccc(F)cc5)C[C@H]34)cc2)cc1	-13	.	-4	.	.	.	.
COc1ccc(-c2ccc3c(c2)[C@@H]2[C@@H](CCN2S(=O)(=O)C2=NC(C)C=N2)[C@H](CO)N3C)cc1 (stereo partly specified)	-13	93	11	.	.	.	.
COc1ccc(C#Cc2ccc3c(c2)[C@H]2[C@H](CCN2C(=O)c2ccncc2)[C@H](CO)N3)cc1	-60	101*	53	107*	61	26	38*
COc1ccccc1-c1ccc2c(c1)O[C@H](CN(C)S(=O)(=O)c1ccc(C)cc1)[C@H](C)CN([C@@H](C)CO)S2(=O)=O	-47	128*	21	104*	?	?	58*
COc1ccc(S(=O)(=O)Nc2ccc3c(c2)C(=O)N([C@H](C)CO)C[C@H](C)[C@H](CN(C)C(=O)CCCN(C)C)OCCCC[C@H](C)O3)cc1	17	12	-3	.	.	.	.
CCCNC(=O)N(C)C[C@@H]1Oc2cc(-c3ccncc3)ccc2S(=O)(=O)N([C@@H](C)CO)C[C@H]1C	38	111*	-4	97*	85	2	10
O=C(Nc1ccccc1)N1CCCCN2[C@@H](CO)[C@@H](c3ccc(C#Cc4ccccn4)cc3)[C@@H]2C1	-30	101*	0	110*	105*	-3	16
Cc1noc(C)c1S(=O)(=O)N(C)C[C@H]1OCCCC[C@@H](C)Oc2ccc(NC(=O)Nc3ccc(C(F)(F)F)cc3)cc2C(=O)N([C@@H](C)CO)C[C@@H]1C	-94*	99*	-1	106*	116*	30	35*
COc1ccc(NC(=O)N(C)C[C@H]2OCCCC[C@@H](C)Oc3ccc(NS(=O)(=O)c4c(C)noc4C)cc3C(=O)N([C@H](C)CO)C[C@@H]2C)cc1	-20	31	-6	.	.	.	.
CN(C)CCCNC(=O)C[C@H]1CC[C@@H]2[C@H](COC[C@H](O)CN2CC2CCCC2)O1	.	?	-1	70	17	-3	17
C[C@@H]1CN([C@H](C)CO)C(=O)c2cc(/C=C/c3ccccc3)cnc2O[C@@H]1CN(C)C(=O)C1CCCCC1	-71	30	-8	.	.	.	.
C[C@@H]1CN([C@@H](C)CO)S(=O)(=O)c2ccc(Br)cc2O[C@@H]1CN(C)S(=O)(=O)c1ccc(F)cc1	-11	34	13	.	.	.	.
CCCNC(=O)N1[C@@H](C#N)[C@@H](c2ccc(C3=CCCCC3)cc2)[C@@H]1CO	-9	83	-1	.	.	.	.
CO[C@H]1CN(C)C(=O)c2ccc(NC(C)=O)cc2OC[C@@H](C)N(C(=O)C2CCC2)C[C@@H]1C	22	32	22	.	.	.	.
O=C(C[C@@H]1CC[C@@H]2NC[C@H](O)COC[C@H]2O1)NCCN1CCCC1	30	.	-4	.	.	.	.
COc1ccc(S(=O)(=O)Nc2ccc3c(c2)C(=O)N([C@@H](C)CO)C[C@H](C)[C@H](CN(C)Cc2ccc(-c4ccccc4)cc2)O3)cc1	9	?	32	103*	19	11	88*
SMILES	Pf Dd2 inh	T cruzi growth-1	C diff growth	T cruzi growth-2	T cruzi growth-3	NIH3T3 tox	3T3 cytotox 2
COCC#Cc1ccc([C@@H]2[C@H]3CN(S(=O)(=O)c4ccc(OC)cc4)CCCCN3[C@H]2CO)cc1	-20	99*	-4	100*	43	4	31*
COc1ccccc1CN(C)C[C@@H]1OCc2ccccc2-c2c(n(C)c3ccccc23)C(=O)N([C@H](C)CO)C[C@@H]1C	-1	.	67	.	.	.	.
COc1ccc(CN2C[C@H](C)[C@@H](OC)CN(C)C(=O)c3ccc(NC(=O)c4nc5ccccc5s4)cc3OC[C@H]2C)cc1	-52	?	5	110*	114*	2	6
CCc1cnc(N2[C@@H](C#N)[C@@H](c3ccc(C4=CCCC4)cc3)[C@@H]2CO)s1	5	96*	2	105*	74	24	42*
O=C(C1CCC1)N1C[C@@H]2N[C@H](C1)C2c1ccc(-c2cccc(F)c2)cc1 (stereo partly specified)	-65	.	35	.	.	.	.
COc1ccc(NC(=O)Nc2ccc3c(c2)C(=O)N([C@H](C)CO)C[C@H](C)[C@H](CN(C)S(=O)(=O)c2ccc(F)cc2)OCCCC[C@@H](C)O3)cc1	?	18	4	.	.	.	.
COc1ccc(NC(=O)Nc2ccc3c(c2)C(=O)N([C@H](C)CO)C[C@@H](C)[C@H](CN(C)S(=O)(=O)c2ccccc2)OCCCC[C@H](C)O3)cc1	-18	-2	-18	.	.	.	.
Cc1ccc(S(=O)(=O)N[C@@H]2CC[C@H](CCNC(=O)Nc3ccc(Cl)cc3)O[C@H]2CO)cc1	3	30	-1	.	.	.	.
C[C@@H]1CN([C@@H](C)CO)S(=O)(=O)c2ccc(C#Cc3ccccc3)cc2O[C@@H]1CN(C)C	-57	21	4	.	.	.	.
